The sample as a whole holds a higher share of hits than the screen did.
nsP2pro primary – CHIKV nsP2 protease inhibition, primary qHTS; Q8JUX6; FRET peptide cleavage, nsP2pro, fluorescence 1 h; Potency, µM (highest dose often 24.9 µM), for the others: at the top dose activity change, negative = inhibition, usual class: inhibitors; hit rate 1.1% among 31,000; further: nearly all actives have a fitted effect of over 60% in size
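Recombinant nsP2pro (150 nM) was preincubated with compound 15 min at room temperature in 10 mM Tris-HCl pH 8.0, 0.01% Tween 20. Peptide 2 FRET substrate (2.5 uM) was then added and fluorescence read after 1 h. Seven-point series, up to 25 uM.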
nsP2 cell sec – secondary cell-based test for CHIKV nsP2 protease inhibitors; shares compounds with nsP2pro primary; cell-based CHIKV nsP2 protease reporter assay; Potency, µM (doses to about 51.1 µM), for the others: top-dose activity change, negative = inhibition, actives largely listed as inhibitors; hit rate 10% among 450; AID 1964100; further: nearly all actives have a fitted effect of over 70% in size
NSP2 full ctr – inhibits full-length CHIKV NSP2 enzyme; AID 1964101; hit rate 39% among 410; Potency, µM (top dose mostly 50.7 µM), for the others: top-dose activity change, negative = inhibition, hits mostly inhibitors; Full-length CHIKV NSP2 protease enzymatic counterscreen; shares compounds with nsP2pro primary; further: nearly all actives have a fitted effect of over 65% in size
Furin counterscr – human furin inhibition, counterscreen for nsP2pro inhibitors; shares compounds with nsP2pro primary; Recombinant human furin enzymatic counterscreen, fluorogenic substrate; Potency, µM (series often up to 50.6 µM), for the others: at the top dose activity change, negative = inhibition, actives largely listed as inhibitors; hit rate 6% among 410; AID 1964102
nsP2 NS23 pep – nsP2pro inhibition on native NS2/3 peptide substrate. shares compounds with nsP2pro primary. hit rate 34% among 410. Potency, µM (highest dose often 51 µM), inactives show at the top dose activity change, negative = inhibition, hits mostly inhibitors. Purified CHIKV nsP2 protease, endogenous NS2/3 peptide cleavage. AID 1964103; further: nearly all actives have a fitted effect of over 55% in size
Papain counter – papain protease inhibition, counterscreen for nsP2pro inhibitors; shares compounds with nsP2pro primary; purified papain protease activity, enzymatic inhibition; Potency, µM (doses to about 51 µM), for the others: at the top dose activity change, negative = inhibition, hits mostly inhibitors; hit rate 5% among 410; AID 1964104
Target sequence (P00784 whole entry, looked up): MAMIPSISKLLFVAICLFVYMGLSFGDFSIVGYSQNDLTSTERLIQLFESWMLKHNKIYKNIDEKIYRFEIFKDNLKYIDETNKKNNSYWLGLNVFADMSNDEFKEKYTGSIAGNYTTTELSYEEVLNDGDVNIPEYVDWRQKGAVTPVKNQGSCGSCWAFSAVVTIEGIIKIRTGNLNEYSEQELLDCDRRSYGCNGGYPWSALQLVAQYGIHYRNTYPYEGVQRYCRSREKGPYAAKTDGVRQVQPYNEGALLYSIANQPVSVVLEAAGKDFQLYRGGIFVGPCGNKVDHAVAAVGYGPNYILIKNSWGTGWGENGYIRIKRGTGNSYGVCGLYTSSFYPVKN
nsP2pro conf qHTS – CHIKV nsP2 protease inhibition, confirmatory qHTS; shares compounds with nsP2pro primary; CHIKV nsP2 protease enzymatic activity, qHTS; Potency, µM (doses to about 25.5 µM), without a hit: top-dose activity change, negative = inhibition, usual class: inhibitors; hit rate 43% among 410; further: nearly all actives have a fitted effect of over 75% in size
HCV NS3 counter – inhibits HCV NS3/4A protease in an nsP2pro selectivity counterscreen. shares compounds with nsP2pro primary. HCV NS3/4A protease biochemical counterscreen. Potency, µM (doses to about 50.9 µM), actives largely listed as inhibitors. hit rate 20% among 410. AID 1964106; further: nearly all actives have a fitted effect of over 55% in size
* hit, by the source's call; i = inactive; u = inconclusive; x = no result shown; ! = repeats disagree; [ ] = dose if it differs, or a comment. The call rests on the fitted dose curve. On the % scale 0 is the no-effect control and ±100 the full control effect; potency means the concentration at half of the fitted maximal effect.

SMILES	nsP2pro primary	others
O=C1c2ccccc2C(=O)c2oc(-c3ccccc3)nc21	8.8µM*	nsP2 cell sec=-26%;NSP2 full ctr=u;Furin counterscr=-5%;nsP2 NS23 pep=-24%;Papain counter=-1%;nsP2pro conf qHTS=-21%;HCV NS3 counter=i
CC(C)(C)c1cc(C(=O)/C(C#N)=N/Nc2cccc(Cl)c2)no1	39%
N#Cc1cccc([C@@H](NCC2CC2)c2ccc(F)c(NC(=O)c3cc(C(F)(F)F)nn3-c3cccc(CN)c3)c2)c1	56%
c1nc(N2CCC(N3CCCC3)CC2)c2cc(-c3ccc4c(c3)OCO4)ccc2n1	i
COc1ccc(C(=O)Nc2ccc(N(C)Cc3ccccc3)c(C(=O)O)c2)cc1	5µM*	nsP2 cell sec=-7%;NSP2 full ctr=5.2µM*;Furin counterscr=u;nsP2 NS23 pep=13µM*;Papain counter=-4%;nsP2pro conf qHTS=8µM*;HCV NS3 counter=3.3µM*
Cc1cc(C)nc(NC(=S)N2CCN(c3cccc4cnccc34)CC2)c1	-5%
CCC(C)C(N)C1=NC(C(=O)N[C@@H](CC(C)C)C(=O)N[C@H](CCC(=O)O)C(=O)N[C@H](C(=O)N[C@H]2CCCCNC(=O)[C@H](CC(N)=O)NC(=O)[C@@H](CC(=O)O)NC(=O)[C@H](Cc3cnc[nH]3)NC(=O)[C@@H](Cc3ccccc3)NC(=O)[C@H]([C@@H](C)CC)NC(=O)[C@@H](CCCN)NC2=O)[C@@H](C)CC)CS1 (some centres undefined)	0.22µM*!	nsP2 cell sec=12%[17.6 µM];NSP2 full ctr=0.14µM*;Furin counterscr=8µM*;nsP2 NS23 pep=1.1µM*;Papain counter=3.2µM*;nsP2pro conf qHTS=0.22µM*;HCV NS3 counter=8µM*
COc1cc(N2CCC(N3CCN(C)CC3)CC2)ccc1Nc1ncc(Cl)c(-c2c[nH]c3ccccc23)n1	18%
Clc1ncoc1-c1c[nH]c2ccccc12	u	nsP2 cell sec=-13%;NSP2 full ctr=-18%;Furin counterscr=-2%;nsP2 NS23 pep=-26%;Papain counter=-13%;nsP2pro conf qHTS=-22%;HCV NS3 counter=i
O=C1c2ccccc2NC(c2ccc(-c3ccc(F)cc3)o2)N1O (centres undefined)	-4%
Cc1ccccc1C(=O)N1CCc2cc(-c3nc(NC(=O)Cc4ccccc4)sc3C)ccc21	-5%
CN(Cc1ccccc1)C(=O)c1ccc(S(=O)(=O)Nc2ccccc2)cc1	-1%
COc1ccc(-c2cc([C@H]3CN4CC[C@H]3C[C@@H]4COC(=O)Nc3ccccc3)n(C)n2)cc1	i
COc1cccc(CNc2ccc(S(=O)(=O)Nc3cnc4ccccc4c3)cc2)c1O	i
O=C(O)c1ccc(-c2ccc3ncnc(N4CCOCC4)c3c2)o1	0%
Cc1nc(-c2cccs2)cc([C@H]2CN3CC[C@H]2C[C@@H]3COC(=O)NC2CCCCC2)n1	6%
CNC(=O)NCCc1ncc(C)n1C1CCCCCCC1	i
Cc1cc(Nc2ncnc3ccc(-c4ccc(CNCCS(C)(=O)=O)o4)cc23)ccc1Oc1ccn2ncnc2c1	1.2µM*	nsP2 cell sec=-13%;NSP2 full ctr=4.1µM*;Furin counterscr=-13%;nsP2 NS23 pep=u;Papain counter=u;nsP2pro conf qHTS=4.5µM*;HCV NS3 counter=u
O=C(c1ccc(Cl)nc1)N1CCC(C(=O)N2CCC(N3CCCC3=O)CC2)CC1	-11%
O=C(CCc1ccccc1Br)NCCc1nc2ccccc2[nH]1	-8%
O=C(N1CCC2(CCNCC2)CC1)C1(S(=O)(=O)c2ccccc2)CC1	-1%
Cc1cccc(CSc2nc3cccnc3n2Cc2ccc(C(=O)NCc3ccco3)cc2)c1	-9%
COc1cc2ncnc(Nc3cccc(I)c3)c2cc1OC	55%
C(#Cc1nc2ncccc2nc1OCCN1CCCC1)c1ccccc1	7µM*	nsP2 cell sec=u;NSP2 full ctr=18µM*;Furin counterscr=23µM*;nsP2 NS23 pep=16µM*;Papain counter=98%;nsP2pro conf qHTS=8µM*;HCV NS3 counter=i
COC(=O)N1CCCCC1C(=O)N1CCC2(CC1)c1nc[nH]c1CCN2C (centres undefined)	-11%
SMILES	nsP2pro primary	others
O=C(O)c1cc(-c2ccc(/C=C3\SC(=S)N(Cc4ccccc4)C3=O)o2)ccc1Cl	u	nsP2 cell sec=17%;NSP2 full ctr=-13%;Furin counterscr=-12%;nsP2 NS23 pep=233%;Papain counter=u;nsP2pro conf qHTS=14%;HCV NS3 counter=i
O=C(NCCc1nc2ccccc2[nH]1)C1CCCCC1	-9%
COc1ccc(-c2ccc(NC(=O)c3cccs3)cn2)cc1	u	nsP2 cell sec=0%;NSP2 full ctr=u;Furin counterscr=-4%;nsP2 NS23 pep=-15%;Papain counter=-4%;nsP2pro conf qHTS=-6%;HCV NS3 counter=u
O=C(NCc1ccccc1)c1cc2sccc2n1Cc1ccc(F)cc1	7%
CC1=C2C[C@@]3(C)[C@@H](CCC[C@@H]3C)C[C@@]2(O)OC1=O	-27%
O=C1c2cccc(O)c2C(=O)c2c(O)cc(CO)cc21	u	nsP2 cell sec=-9%;NSP2 full ctr=-1%;Furin counterscr=-6%;nsP2 NS23 pep=-13%;Papain counter=-13%;nsP2pro conf qHTS=10%;HCV NS3 counter=i
O=C1Nc2ccccc2CC12CCN2Cc1ccc(OC(F)(F)F)cc1 (centres undefined)	2%
Oc1ccc(CNc2ccccc2F)c2cccnc12	3.1µM*	nsP2 cell sec=52%;NSP2 full ctr=15µM*;Furin counterscr=-16%;nsP2 NS23 pep=11µM*;Papain counter=-22%;nsP2pro conf qHTS=1.9µM*;HCV NS3 counter=i
CSc1ccc(OCc2ncc([N+](=O)[O-])n2C)cc1	-6%
O=C(NO)C1(CS(=O)(=O)c2ccc(Oc3ccc(Cl)cc3)cc2)CCOCC1	-6%
O=C(NCCN1C(=O)C2(CCCCC2)C1c1ccccc1)NCc1ccccc1 (centres undefined)	-8%
CC(=O)c1ccc(NC(=O)OC[C@H]2C[C@@H]3CCN2C[C@@H]3c2cc(C3CCCC3)nc(-c3ccncc3)n2)cc1	i
COc1cc(C2Oc3c(OC)cc(CCCO)cc3C2CO)ccc1O (centres undefined)	81%
O=C(c1cc2sccc2n1Cc1ccccc1)N(CCc1ccc(O)c(O)c1)Cc1ccccc1	i
COc1ccc(-c2cc(C(=O)NCc3c(C)cc(C)[nH]c3=O)c3c(c2)N(C)CCO3)cn1	i
CCN1CCN(C(=O)C2CCc3nnc(-c4cccc(C(F)(F)F)c4)n32)CC1 (centres undefined)	2%
COc1ncc(-c2ccc3c(Nc4cc(Oc5cc(F)cc(F)c5)cc(C(=O)O)c4)c(S(=O)(=O)NC4CC4)cnc3c2)c(OC)n1	36%
Cc1cc(C)n2ncc(C(=O)Nc3cccc(C(F)(F)F)c3)c2n1	1%
O=C(C1CCOCC1)N1CCC(c2nc(C3CCOCC3)no2)CC1	i
c1ccc(-n2cc(-c3nnc4n3CCCCC4)c3ccccc32)cc1	i
COc1ccc(C(=O)Nc2cnc(-c3ccc(Cl)cc3)nc2)cc1	-1%
NCCC[C@H](N)CC(=O)N[C@H]1CNC(=O)[C@H]([C@H]2C[C@H](O)N=C(N)N2)NC(=O)/C(=C/NC(N)=O)NC(=O)[C@H](CO)NC(=O)[C@H](CO)NC1=O	7%
O=c1c2ccccc2[se]n1-c1ccccc1	4.4µM*	nsP2 cell sec=u;NSP2 full ctr=u;Furin counterscr=2.1µM*;nsP2 NS23 pep=9.2µM*;Papain counter=-11%;nsP2pro conf qHTS=2.2µM*;HCV NS3 counter=3.7µM*

Screening results (PubChem)
